Data reported in PubChem BioAssay AID633 (Emory University Molecular Libraries Screening Center, 2007).
Out of some 86,000 compounds screened, about 1,100 (1.3%) were called active. This is one part of a sample in which actives are shown more often than they occur.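 The calls were made as follows: active = compounds whose percent inhibition of the receptor-coactivator binding signal exceeds about 50% in the single-dose screen (limit read from the data); inactive = the rest.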

Molecular target: Estrogen receptor beta (Homo sapiens) (UniProt Q92731)
Sequence (Q92731 whole entry, looked up, the tested form may be a part): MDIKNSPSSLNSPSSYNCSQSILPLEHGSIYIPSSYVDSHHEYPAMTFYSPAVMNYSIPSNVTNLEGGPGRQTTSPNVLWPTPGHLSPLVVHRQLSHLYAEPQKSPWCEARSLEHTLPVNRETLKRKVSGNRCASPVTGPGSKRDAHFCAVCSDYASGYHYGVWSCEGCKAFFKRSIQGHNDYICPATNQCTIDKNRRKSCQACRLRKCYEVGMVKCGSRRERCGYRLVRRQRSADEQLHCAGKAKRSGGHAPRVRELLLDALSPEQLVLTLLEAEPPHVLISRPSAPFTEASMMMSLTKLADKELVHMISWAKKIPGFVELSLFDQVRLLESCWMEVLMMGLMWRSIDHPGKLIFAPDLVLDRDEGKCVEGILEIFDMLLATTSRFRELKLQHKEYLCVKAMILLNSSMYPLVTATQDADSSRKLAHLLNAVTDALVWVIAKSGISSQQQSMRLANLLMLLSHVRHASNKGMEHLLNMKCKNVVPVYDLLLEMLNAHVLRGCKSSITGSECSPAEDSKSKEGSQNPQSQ
Assay: inhibitors of ERβ-SRC1 coactivator interaction, primary screen, biochemical, TR-FRET, ERβ LBD, SRC-1 peptide (AID 633);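 also: 0% = receptor plus peptide wells without compound and 100% = peptide-only wells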
Conditions: TR-FRET ER-beta LBD / SRC1-Cy5 peptide binding; at 25.6 µM; stronger effect = higher value; receptor agonist-loaded with 1 µM estradiol

inhibition, active:
Cc1nc2c(c(=O)n1Cc1ccco1)c1nc3ccccc3nc1n2Cc1ccccc1 59.7% [fluorescence artefact?]
Oc1c(Cl)cc(Cl)c(Cl)c1Cc1c(O)c(Cl)cc(Cl)c1Cl 94.6% [fluorescence artefact?]
CC(C)C1N=C2c3ccccc3N=C(SCC(=O)c3ccc(O)c(O)c3)N2C1=O (centres undefined) 52.4% [fluorescence artefact?]
CC(C)CCSc1ncnc2c1oc1nc3c(cc12)COC(C)(C)C3 54.5% [fluorescence artefact?]
O=C(c1cc2c(s1)CCC2)N1CCN(c2ccccc2)CC1 50.6%
Cc1nc2ccc(C(=O)O)cc2[nH]1 56.8%
Oc1ccc(CNc2ccccc2O)cc1 52.5% [fluorescence artefact?]
C=CCn1c(SCc2cc(C(=O)OC)c(C)o2)nnc1-c1ccncc1 51.1%
COC(=O)c1[nH]c2ccccc2c1NC(=O)CN1CCCc2ccccc21 58.4% [fluorescence artefact?]
CCN(CC)S(=O)(=O)c1ccc2[nH]cc(C(=O)NCCc3ccccc3)c(=O)c2c1 51.1% [fluorescence artefact?]
Cc1ccc(Cc2cncc(O)c2)cc1S(=O)(=O)O 54.6%
Cc1ccc(OCC(=O)Nc2ccc(-c3nnc(-c4ccco4)o3)cc2)cc1 63.5% [fluorescence artefact?]
O=C(COC(=O)CCC(=O)c1cccs1)NCc1ccco1 51.1% [fluorescence artefact?]
CC(=O)c1sc2nc(SCC(=O)N3CCCCC3)[nH]c(=O)c2c1C 56.2%
CCOC(=O)N1CCN(C(c2cccnc2)c2ccc3cccnc3c2O)CC1 (centres undefined) 58% [fluorescence artefact?]

inhibition, inactive:
O=C1CCCc2nn(-c3ccccc3)nc21 -7.98%
CC(C)(C)C1CCc2c(sc3nc(SCC(N)=O)nc(N)c23)C1 (centres undefined) -6.07%
Cc1cc(C)c(OCC(=O)N/N=C/c2ccco2)c(C)c1 -10.7%
COc1ccccc1-c1nc(C#N)c(N2CCC(C(N)=O)CC2)o1 -16.6%
CC(C)CNC(=O)CC(c1ccccc1)c1c(O)ccc2ccccc12 (centres undefined) -3.69%
COCCCn1c(SCC(=O)Nc2ccccc2)nnc1-c1ccncc1 1.64%
CCCc1noc2c1/C(=N\O)CCC2 1.64%
Oc1ccc(-c2csc(Nc3cccnc3)n2)cc1 2.46%
CCN(c1ccccc1)S(=O)(=O)c1ccc(NC(=O)C(C)(C)C)cc1 14.4%
O=C(COc1ccccc1)Nc1nonc1NC(=O)COc1ccccc1 4.67%
N#CC1=C(N)N(c2ccccc2)C2=C(C(=O)CCC2)C1c1ccccc1 (centres undefined) -5.84%
Cn1nnnc1SCC(=O)Nc1ccccc1C(=O)NC1CC1 -5.32%
COc1ccc(C2C(C(C)=O)=C(O)C(=O)N2Cc2cccnc2)cc1 (centres undefined) -18.2%
O=C(CN1CCSCC1)N/N=C/c1ccc(F)cc1F 12.6%
Cc1cccc(C(=O)N2CCCN(C(=O)c3cccc(C)c3)CC2)c1 -0.48%
CCOc1cc2[nH]c(=S)n(CCN3CCCCC3C)c(=O)c2cc1OCC (centres undefined) -0.24%
CCOC(=O)N1CCN(C(=O)c2cc3c(ccc4ccccc43)oc2=O)CC1 23.4%
COc1ccc(CC(=O)Nc2ccc(-c3nnc(-c4ccc(C)cc4)o3)cc2)cc1 15.6%
CC(C)c1nc2ccc(C(=O)O)cc2[nH]1 14.7%
COc1cccc(-n2c(Cc3cc(=O)[nH]c(=O)[nH]3)nnc2SCC(=O)Nc2ccccc2)c1 -4.83%
COc1cc(C2CC(=O)c3cnc(NC(C)=O)nc3C2)cc(OC)c1OC (centres undefined) -3.76%
O=C(CN1CCCCCC1)N1c2ccccc2Sc2ccc(C(F)(F)F)cc21 -7.5%
Cn1ccs/c1=N\S(=O)(=O)c1ccc(C(C)(C)C)cc1 0.33%
CCOc1ccccc1C(=O)NC1CC2CCCC(C1)N2Cc1ccccc1 (centres undefined) 5.21%
CCOCN(C(=O)Cn1c(C(C)O)nc2ccccc21)c1c(C)cccc1CC (centres undefined) -15.2%
O=C(CN1C(=O)CC(c2ccccc2)=Nc2ccccc21)NC1CCCCC1 -6.21%
Cc1ccc(NC(=S)NC(NC(=O)Cc2cccc3ccccc23)C(Cl)(Cl)Cl)cc1 (centres undefined) 40.2%
CC(Sc1nc2ccccc2c(=O)n1Cc1ccco1)C(=O)c1ccccc1 (centres undefined) -2.69%
CS(=O)(=O)N(CC(=O)Nc1ccc(Cl)c(Cl)c1)C1CCCCC1 -2.05%
O=C(COC(=O)C12CC3CC(CC(C3)C1)C2)NCc1ccco1 13.8%
CC(C)n1c(-c2cccs2)nc2ccccc21 -10.4%
O=C(/C=C/c1ccc(Cl)cc1Cl)c1cccnc1 23.9%
O=C(NCCOc1ccccc1)c1ccccc1 7.95%
O=C(NCc1cn2ccsc2n1)Nc1ccc(Cl)cc1 -3.46%
CCOC(=O)Nc1sc(C(=O)N(C)C)c(C)c1C(=O)OCC 4.28%
COc1ccc2[nH]c3ccc(OC)cc3c2c1 1.96%
Cc1cc(S(=O)(=O)NC2CCCCC2)ccc1OCC(=O)NCc1cccnc1 -4.71%
O=C(Cn1c(-c2cscn2)nc2ccccc21)Nc1ccc(Cl)cc1 18.5%
CCCc1nc2oc3c(OCC)ncnc3c2c2c1COC(C)(C)C2 2.61%
CCNCc1cc2cc(C)ccc2[nH]c1=O -8.3%
Cc1cccc(-n2c(N)cc(=O)nc2SC(C)C(=O)NC2CCCCC2)c1 (centres undefined) -5.73%
COC(=O)c1ccc(NC(=O)CSc2nnc(-c3ccncc3)n2C)cc1 -13.7%
O=C(Cc1ccc(-n2c(=O)c3sccc3n(Cc3ccc(F)cc3)c2=O)cc1)NCc1ccco1 21.4%
COc1ccc(NC(=O)CCN2CCCC2)c(OC)c1 -0.42%
Cc1cc(NC(=O)CSc2nc(C(C)C)nc3sc4c(c23)CCC(C)C4)no1 (centres undefined) -5.67%
O=C(COc1ccc(S(=O)(=O)NCc2ccccc2)cc1)N1CCOCC1 -22.9%
Cc1cc2nc(SCCN3CCOCC3)[nH]c2cc1C -13.7%
CCC(C)NC(=O)CSC1=Nc2ccccc2C2=NC(CCC(=O)NCc3ccco3)C(=O)N12 (centres undefined) -5.03%
COc1ccc(-n2c(C)csc2=S)cc1 -15.3%
COc1ccc(-c2noc(-c3ccc(C)cc3)n2)cc1 -3.86%
CCOC(=O)CSc1nc2sc3c(c2c(=O)[nH]1)CC(C)(C)OC3 -8.89%
O=C(NCC(=O)N(Cc1cccs1)C(C(=O)NC1CCCCC1)c1ccco1)c1cccs1 (centres undefined) 6.36%
C=CCc1ccc(OCCOc2cccc(/C=N/n3cnnc3)c2)c(OC)c1 -5.22%
O=C(N/N=C/C=C/c1ccccc1)C1CC1(c1ccccc1)c1ccccc1 (centres undefined) 16.4%
O=C(NCc1ccco1)c1ccc(Cn2c(=O)c3sccc3n(Cc3ccc(F)cc3)c2=O)cc1 18.4%
CCSc1ccccc1C(=O)NCc1ccc(OC)cc1 15.2%
Cc1cccc(-c2noc(-c3ccc(F)cc3)n2)c1 -10.2%
Cn1c(C(=O)OC(C(=O)NC2CCCCC2)c2ccccn2)cc2sccc21 (centres undefined) -0.81%
O=C(CSc1nnnn1-c1ccccc1)NCc1ccco1 17.8%
